Potency data for 24 compounds are collected here from PubChem BioAssay (NCATS).

What all share (experiment): qHTS profiling for inhibitors of Plasmodium falciparum proliferation (AID 504749); also: nearly all actives have a fitted effect of over 60% in size
Holding throughout (conditions): P. falciparum in erythrocytes, SYBR Green DNA, 72 h; series mostly up to 28.7 µM
In general terms: Quantitative high-throughput screening tests each substance at several concentrations.

For one assay, the system named is ECU. The essentials: (§1)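 Quantitative HTS: compounds pinned into medium, infected erythrocytes added (0.3% parasitemia, 2.5% hematocrit), 72 h culture at 37 C under 5% CO2. Saponin/Triton lysis with SYBR Green I, overnight RT, then fluorescence read.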
The next assay relates to FAB9. In a few lines: as §1
The test system of the next assay is HB3. In a few lines:
as §1

In another assay the test system is PAD. The essentials: as §1
Another assay relates to GB4. In a few lines: as §1
For a further assay, the system named is ICS. The essentials:
as §1

A further assay has as its system N140. In a few lines:
as §1

A further assay concerns P93_24. In a few lines: as §1
A further assay deals with P94_40. The essentials:
as §1

In another assay the test system is JCK. The essentials: as §1

Records with an inconclusive call do not appear. Calls of active or inactive are those of the source. Calls follow the shape of the dose curve; as a rule, active = well fitted inhibition curve with a large enough effect; inconclusive = small, poorly fitted or top-dose-only effect; inactive = flat fitted curve, though single readings scatter.
Potency is read from the fitted curve at half-maximal effect.

On to `CN(C)CC[C@@H](c1ccc(Br)cc1)c1ccccn1`, for which the Potency entry in the assay on ECU, in the assay on FAB9, in the assay with HB3 and in the assay with PAD was “inactive” each time.
With `COC(=O)[C@H]1[C@H]2C[C@@H]3c4[nH]c5cc(OC)ccc5c4CCN3C[C@H]2C[C@@H](OC(=O)c2cc(OC)c(OC)c(OC)c2)[C@@H]1OC`, the Potency with ECU was 5.01 µM (active); in the assay on GB4, 13.5 µM (active); in the assay with HB3 it was 11.2 µM (active); in the assay on ICS, 3.55 µM (active); in the assay with N140, 3.98 µM (active); in the assay with P93_24 it was 10 µM (active). In addition, the values for the Potency in the assay on P94_40 and with PAD were 7.94 µM (active) and 2 µM (active), respectively.
Regarding `CCOC(=O)C1=C(C)NC(C)=C(C(=O)OC)C1c1cccc([N+](=O)[O-])c1` (stereo not given), the Potency entry in the assay on FAB9 is “inactive”. The Potency with HB3, in the assay with N140 and in the assay with P94_40 was 11.2 µM (active) in each case.
Consider `O=C(O)CN(CCN(CC(=O)O)CC(=O)O)CCN(CC(=O)O)CC(=O)O`, for which the Potency result with ECU, in the assay with FAB9, in the assay with HB3, in the assay on ICS, in the assay on JCK and with N140 was “inactive” throughout. Further, the Potency entry in the assay with P93_24, in the assay on P94_40 and in the assay with PAD was “inactive” throughout.
As for `CNCCC(Oc1ccccc1OC)c1ccccc1` (stereo not given), the Potency entry in the assay with FAB9 and in the assay on HB3 was “inactive” in each case.
`COCCOC(=O)C1=C(C)NC(C)=C(C(=O)OC(C)C)C1c1cccc([N+](=O)[O-])c1` (stereo not given): the Potency result in the assay on FAB9 is “inactive”. In addition, the Potency with ICS is 7.08 µM (active); in the assay on N140 it was 12.6 µM (active).
`CN1CCN(C2=Nc3ccccc3Oc3ccc(Cl)cc32)CC1`: the Potency result with ECU, with FAB9, with HB3, with JCK, in the assay with N140 and in the assay with P93_24 was “inactive” throughout. Further, the Potency entry in the assay on P94_40 and in the assay on PAD was “inactive” in each case.
Regarding `CCCN1C[C@H](CSC)C[C@@H]2c3cccc4[nH]cc(c34)C[C@H]21`, the Potency result in the assay with FAB9 and with HB3 was “inactive” throughout. In addition, the Potency with ICS is 11.2 µM (active).
For the compound `CN1C[C@H](C(=O)N[C@]2(C)O[C@@]3(O)[C@@H]4CCCN4C(=O)[C@H](Cc4ccccc4)N3C2=O)C[C@@H]2c3cccc4[nH]cc(c34)C[C@H]21`, the Potency in the assay on GB4 was 6.01 µM (active).
In the case of `CC(C)COCC(CN(Cc1ccccc1)c1ccccc1)N1CCCC1` (stereo not given), the Potency result in the assay with ECU, with FAB9, in the assay on HB3, with JCK, in the assay on P93_24 and in the assay with PAD was “inactive” in each case.
On to `Cc1nc2sccn2c(=O)c1CCN1CCC(=C(c2ccc(F)cc2)c2ccc(F)cc2)CC1`, for which the Potency result in the assay with FAB9 is “inactive”. Besides, the figures for the Potency in the assay with ICS and in the assay on P94_40 were 8.91 µM (active) and 11.2 µM (active), respectively.
Take `O=C1CC2(CCCC2)CC(=O)N1CCCCN1CCN(c2ncccn2)CC1`: the Potency result in the assay on FAB9, in the assay on HB3, in the assay with ICS, in the assay with JCK, in the assay on N140 and in the assay with P93_24 was “inactive” in each case. In addition, the Potency entry with P94_40 and in the assay with PAD was “inactive” throughout.
Regarding `NC(=Nc1ccccc1)Nc1ccccc1`, the Potency result in the assay on ECU, in the assay on FAB9, in the assay on HB3, with ICS, in the assay on JCK and in the assay on N140 was “inactive” each time. Further, the Potency result with P93_24, with P94_40 and in the assay on PAD was “inactive” each time.
`COCCCC/C(=N\OCCN)c1ccc(C(F)(F)F)cc1`: the Potency entry with FAB9, in the assay on HB3 and in the assay on JCK was “inactive” throughout. Besides, in the assay on P93_24, the Potency was 8.91 µM (active).
With `OCCN1CCN(CC/C=C2/c3ccccc3Sc3ccc(C(F)(F)F)cc32)CC1`, the Potency in the assay with ECU was 12.6 µM (active); in the assay on GB4, 6.75 µM (active); with HB3, 6.31 µM (active); in the assay on ICS, 6.31 µM (active); in the assay on N140 it was 11.2 µM (active); in the assay on P93_24, 10 µM (active). Moreover, the Potency in the assay on P94_40 and with PAD was 10 µM (active) throughout.
With `CCN(CC)CCNC(=O)c1cc(S(C)(=O)=O)ccc1OC`, the Potency result in the assay on ECU, in the assay on FAB9, in the assay on HB3, in the assay on ICS, with JCK and with N140 was “inactive” throughout. Besides, the Potency entry in the assay on P93_24, with P94_40 and with PAD was “inactive” throughout.
Turning to `CCC(=O)c1ccc2c(c1)N(CCCN(C)C)c1ccccc1S2`, the Potency result with ECU and in the assay on HB3 was “inactive” each time. The Potency with ICS was 8.91 µM (active).
Turning to `CC(C)(C)c1ccc(C(=O)CCCN2CCC(OC(c3ccccc3)c3ccccc3)CC2)cc1`, the Potency in the assay with GB4 is 10.7 µM (active); in the assay with ICS, 4.47 µM (active); in the assay on N140, 10 µM (active); with P94_40, 7.94 µM (active). For the same compound, the Potency result in the assay on JCK was “inactive”.
For `CCCC(C(=O)OCCN(CC)CC)(c1ccccc1)c1ccccc1`, the Potency in the assay with ECU was 10 µM (active); with GB4 it was 10.7 µM (active); in the assay with ICS, 5.62 µM (active); with PAD, 11.2 µM (active).
Consider `C=CCc1ccccc1OCC(O)CNC(C)C` (stereo not given), for which the Potency entry in the assay on FAB9 is “inactive”. Also, the Potency in the assay with GB4 is 7.57 µM (active); in the assay with ICS, 11.2 µM (active); in the assay with N140 it was 11.2 µM (active); in the assay with P93_24, 4.47 µM (active); in the assay with P94_40, 12.6 µM (active).
In the case of `c1cc(CN2CCCCC2)cc(OCCCNc2nc3ccccc3s2)c1`, the Potency result in the assay with FAB9 and with JCK was “inactive” in each case. Further, in the assay on P94_40, the Potency is 10 µM (active).
Regarding `CN(C)C/C=C(/c1ccc(Br)cc1)c1cccnc1`, the Potency result with FAB9, with HB3, with JCK and in the assay on N140 was “inactive” each time.
On to `NC(N)=N/N=C/c1c(Cl)cccc1Cl`, for which the Potency in the assay on GB4 is 12 µM (active); with ICS, 8.91 µM (active). For the same compound, the Potency entry in the assay with JCK is “inactive”.
As for `CCN(CC)CCOCCOC(=O)C1(c2ccccc2)CCCC1`, the Potency with ECU was 11.2 µM (active); in the assay with GB4, 6.01 µM (active); in the assay with HB3, 12.6 µM (active); in the assay with ICS, 1.41 µM (active); in the assay with N140 it was 7.08 µM (active); in the assay on P93_24, 6.31 µM (active). For the same compound, the figures for the Potency in the assay with P94_40 and with PAD were 7.08 µM (active) and 8.91 µM (active), respectively.
